Only some compounds are listed: those with a hit (about 2.4% of all), similar ones and a draw of the others.
D2 antagonist: HTS Assay for Allosteric Antagonists of the Human D2 Dopamine Receptor: Primary Screen for Antagonists. D(2) dopamine receptor (Homo sapiens), P14416. HEK293 TREx D2 cells, calcium flux, dopamine EC80. inhibition, % at 10 µM. hit rate 2% among 340,000. AID 485344, 2010; in the data active = inhibition above about 30%; inactive = below that, where a call was filed
Target sequence (P14416 whole entry, looked up): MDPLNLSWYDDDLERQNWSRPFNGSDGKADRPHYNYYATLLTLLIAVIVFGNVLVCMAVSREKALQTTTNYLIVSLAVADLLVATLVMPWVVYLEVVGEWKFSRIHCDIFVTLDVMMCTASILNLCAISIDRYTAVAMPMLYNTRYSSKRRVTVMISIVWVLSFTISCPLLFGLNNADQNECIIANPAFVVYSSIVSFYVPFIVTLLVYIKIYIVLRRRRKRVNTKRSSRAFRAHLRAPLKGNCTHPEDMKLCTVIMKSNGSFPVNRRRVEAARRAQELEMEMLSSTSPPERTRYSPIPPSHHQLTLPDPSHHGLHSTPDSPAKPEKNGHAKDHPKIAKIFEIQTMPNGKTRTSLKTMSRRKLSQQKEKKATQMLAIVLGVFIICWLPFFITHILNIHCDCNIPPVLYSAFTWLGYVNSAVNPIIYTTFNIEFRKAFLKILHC
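Tetracycline-induced HEK293 T-REx cells expressing D2 force-coupled to calcium signalling were dye-loaded, exposed to compound for 180 s, then challenged with an EC80 of dopamine; calcium flux was followed kinetically for a further 180 s.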
D2 ag-1: Beta-Arrestin HTS for Positive Allosteric Modulators of the Human D2 Dopamine Receptor: Agonists | D(2) dopamine receptor (Homo sapiens), P14416 | DiscoveRx PathHunter D2 beta-arrestin, luminescence, 90 min; 100% = 57 uM dopamine signal | hit rate 0.084% among 360,000 | activation, % (concentration not given with the values); in the data active = activation above about 40%; inconclusive = between about 15% and that limit
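Agonist mode: compounds alone added to overnight-plated D2 PathHunter cells for 90 min at 37 C, with 57 uM final dopamine (EC100) defining full response. Beta-arrestin recruitment detected by chemiluminescent reagent, read after 1 h at ambient temperature.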
D2 PAM-1: Beta-Arrestin HTS for Positive Allosteric Modulators of the Human D2 Dopamine Receptor: Potentiators; AID 624464, 2012; DiscoveRx D2 beta-arrestin cells, luminescence, 90 min; 100% = 57 uM dopamine signal; hit rate 0.23% among 360,000; D(2) dopamine receptor (Homo sapiens), P14416; potentiation, % (concentration not given with the values); in the data active = potentiation above about 50%; inconclusive = mostly about 30% to 49%
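D2 cells co-treated with compound plus 50 nM dopamine (EC20) for 90 min at 37 deg C to detect potentiation. Beta-arrestin recruitment was read as enzyme-fragment luminescence after 1 h at ambient temperature. Full response was set by 57 uM dopamine.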
D2 ag-2: HTS Assay for Allosteric Agonists of the Human D2 Dopamine Receptor: Primary Screen for Agonists; HEK293 T-REx D2 cells, calcium flux agonist mode; AID 485358, 2010; hit rate 0.53% among 340,000; activation, % at 2 µM;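 active = activation over 3 SD above normal in the single-dose calcium agonist read, cut at about 30% in these data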
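Calcium-flux readout, 1 cycle/sec over 180 s following compound pin transfer, in inducible HEK293 Trex D2 cells (force-coupled); dopamine controls included. Positive calcium responses during this window marked compounds as potential agonists.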
D2 PAM-2: HTS Assay for Positive Allosteric Modulators of the Human D2 Dopamine Receptor: Primary Screen for Potentiators | D(2) dopamine receptor (Homo sapiens), P14416 | HEK293 T-REx D2, calcium flux, EC20 dopamine potentiation | potentiation, % at 10 µM | hit rate 0.34% among 340,000 | AID 485347, 2010;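 active = potentiation over 3 SD above the plate norm, cut at about 30% in these data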
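Tetracycline-induced Hek293 Trex D2 cells, force-coupled to calcium, loaded with no-wash calcium dye. Compound added with 180 s kinetic read for agonism, then EC20 dopamine and a further 180 s read for potentiation.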
Hits are given with their value.

COc1ccc2c(c1)[nH]c1c(=O)n(Cc3ccccn3)cnc12 was read as D2 antagonist inactive, D2 ag-1 inactive, D2 PAM-1 inactive, D2 ag-2 inactive and D2 PAM-2 inactive.
Screening Cn1c(=O)c2c(nc(CN3CCN(c4ccccc4F)CC3)n2Cc2ccc(F)cc2)n(C)c1=O returned D2 ag-2 inactive and D2 PAM-2 inactive.
For O=C(NCC1CC1)c1csc([C@@H]2O[C@H](CO)[C@H](O)[C@H](O)[C@H]2O)n1 the results were D2 ag-1 inactive and D2 PAM-1 inactive.
`CCCS(=O)(=O)c1nc(S(=O)(=O)c2ccc(C)cc2)c(NCc2ccccc2Cl)s1` gave D2 ag-2 inactive and D2 PAM-2 inactive.
Screening Cc1cccc(OC(C)C(=O)N2CCC(c3nc4ccccc4o3)CC2)c1C (stereo not drawn) returned D2 ag-2 inactive and D2 PAM-2 inactive.
Screening COc1cccc(N2CCN(c3ncnc4c3[nH]c3ccc(F)cc34)CC2C)c1 (stereo not drawn) returned D2 antagonist inactive, D2 ag-1 inactive, D2 PAM-1 52, D2 ag-2 inactive and D2 PAM-2 inactive.
Screening N#Cc1ccc(CSc2ccc(S(=O)(=O)N3CCCC3)cn2)cc1 returned D2 antagonist 30, D2 ag-1 inactive, D2 PAM-1 inactive, D2 ag-2 inactive and D2 PAM-2 inactive.
`O=C(Nc1ccc(Cl)cn1)c1cccc(S(=O)(=O)N2CCCC2)c1` gave D2 antagonist inactive, D2 ag-1 inactive, D2 PAM-1 inactive, D2 ag-2 inactive and D2 PAM-2 inactive.
For Cc1cccc(C)c1OCc1n[nH]c(=S)n1-c1ccccc1 the results were D2 antagonist inactive, D2 ag-1 inactive, D2 PAM-1 inactive, D2 ag-2 inactive and D2 PAM-2 inactive.
For COc1ccccc1OCCC(=O)OCC(=O)Nc1ccc(Br)cc1F the results were D2 antagonist 41, D2 ag-1 inactive, D2 PAM-1 inactive, D2 ag-2 inactive and D2 PAM-2 inactive.
`CSc1ccc(/C=C/C(=O)OCC(=O)N2CCN(S(=O)(=O)c3ccc(C)cc3C)CC2)cc1` gave D2 antagonist 40.6, D2 ag-1 inactive, D2 PAM-1 inactive, D2 ag-2 inactive and D2 PAM-2 inactive.
For Cc1ccc(CSc2ccc(S(=O)(=O)N3CCCC3)cn2)cc1 the results were D2 antagonist inactive, D2 ag-1 inactive, D2 PAM-1 inactive, D2 ag-2 inactive and D2 PAM-2 inactive.
Screening CC1=C(C(=O)OCc2ccc(C)cc2)C(c2ccccc2C(F)(F)F)CC(=O)N1 (stereo not drawn) returned D2 ag-2 inactive and D2 PAM-2 inactive.
`CCn1cnc2c(cnn2-c2ccccc2)c1=O` gave D2 antagonist inactive, D2 ag-1 inactive, D2 PAM-1 inactive, D2 ag-2 inactive and D2 PAM-2 inactive.
For O=C(CCN1CCN(S(=O)(=O)c2ccc(F)cc2)CC1)Nc1ccccc1F the results were D2 antagonist inactive, D2 ag-1 inactive, D2 PAM-1 inactive, D2 ag-2 inactive and D2 PAM-2 inactive.
COc1ccc(C(=O)NCCSCc2ccc(C)cc2)cc1 was read as D2 antagonist inactive, D2 ag-1 inactive, D2 PAM-1 inactive, D2 ag-2 inactive and D2 PAM-2 inactive.
Screening Cc1ccc(OCc2cc(=O)n3cc(C)sc3n2)c(NC(=O)c2ccco2)c1 returned D2 ag-2 inactive and D2 PAM-2 inactive.
For COc1cc(C(=O)Nc2ccc(Cl)c([N+](=O)[O-])c2)cc(OC)c1OC the results were D2 antagonist 36.7, D2 ag-1 inactive, D2 PAM-1 inactive, D2 ag-2 inactive and D2 PAM-2 inactive.
Screening COc1ccc(C2Nc3cccc4cccc(c34)N2)cc1Br returned D2 ag-1 inactive, D2 PAM-1 53.9 and D2 PAM-2 inactive.
CC1CC(C)CN(C(=O)CN2C(=O)NC3(CCCCCCC3)C2=O)C1 (stereo not drawn) was read as D2 antagonist inactive, D2 ag-1 inactive, D2 PAM-1 inactive, D2 ag-2 inactive and D2 PAM-2 inactive.
Screening CCc1ccc(NC(=O)C(=O)NCCN2CCN(C(=O)c3ccc(OC)cc3)CC2)cc1 returned D2 ag-1 inactive and D2 PAM-1 inactive.
Screening CCOC(=O)c1cc(S(=O)(=O)NCc2ccccc2)[nH]n1 returned D2 PAM-2 inactive.
For CCN(CC)C(=O)COc1ccc2oc(C)c(C(=O)OC(C)C)c2c1 the results were D2 antagonist 31, D2 ag-1 inactive, D2 PAM-1 inactive, D2 ag-2 inactive and D2 PAM-2 inactive.
Screening COc1ccc(OC)c(C(=O)NC(CC(N)=O)c2ccc(N3CCN(c4ccccc4)CC3)c([N+](=O)[O-])c2)c1 (stereo not drawn) returned D2 antagonist inactive, D2 ag-1 inactive, D2 PAM-1 inactive, D2 ag-2 inactive and D2 PAM-2 inactive.
`N#Cc1c(N)n(C2OC(CO)C(O)C2O)c2ncnc(N)c12` (stereo not drawn) gave D2 ag-1 inactive and D2 PAM-1 inactive.
COc1ccc(N2CCN(CCCNC(=O)c3cc4sccc4n3C)CC2)cc1 was read as D2 antagonist 40.3, D2 ag-1 inactive, D2 PAM-1 inactive, D2 ag-2 38.1 and D2 PAM-2 inactive.
Screening NC(=O)c1ccccc1NC(=O)CN1CCOCC1 returned D2 antagonist 31.4, D2 ag-1 inactive, D2 PAM-1 inactive, D2 ag-2 inactive and D2 PAM-2 inactive.
`CCN(CCCNC(=O)c1ccc(Sc2ccc(Cl)cc2)c(NC(C)=O)c1)c1cccc(C)c1` gave D2 ag-2 inactive and D2 PAM-2 inactive.
For Cc1oc(-c2ccccc2F)nc1CS(=O)(=O)CC(=O)NCCCN1CC(C)CC(C)C1 (stereo not drawn) the results were D2 antagonist 47.8, D2 ag-1 inactive, D2 PAM-1 inactive, D2 ag-2 inactive and D2 PAM-2 inactive.
CN(C)CCNc1ncnc2c1ncn2[C@H]1CN(Cc2cccs2)C[C@@H](CO)O1 was read as D2 ag-1 inactive and D2 PAM-1 inactive.
COc1ccc(OC)c(NC(=O)CN2C(=O)CC(C)Sc3ccccc32)c1 (stereo not drawn) was read as D2 ag-2 inactive and D2 PAM-2 inactive.
`O=C(Nc1ccccc1N1CCOCC1)c1cccc2ccccc12` gave D2 ag-1 inactive and D2 PAM-1 inactive.
Screening Cc1nc2n(c(=O)c1CCN1CCC(c3noc4cc(F)ccc34)CC1)CCCC2 returned D2 antagonist 86.
Screening O=C(c1ccc(-c2ccccc2)cc1)N1CCN(Cc2ccccn2)CC1 returned D2 ag-1 inactive and D2 PAM-1 inactive.
Screening CCOC(=O)c1ccc(NC(=O)Oc2ccccc2)cc1 returned D2 antagonist inactive, D2 ag-1 inactive, D2 PAM-1 inactive, D2 ag-2 inactive and D2 PAM-2 33.
